Measurements published in PubChem BioAssay (NCATS).
Results filed as inconclusive are left out. Calls of active or inactive are those of the source. Unless noted, calls follow the shape of the dose curve; as a rule, active = well fitted curve in the direction sought with a large enough effect; inconclusive = small, poorly fitted or top-dose-only effect, or another doubt; inactive = no such curve, though single readings can be large; an effect the other way counts as inactive or inconclusive.

Columns and labels:
[1] = qHTS for differential inhibitors of proliferation of Plasmodium falciparum line Dd2 (AID 1882); conditions: Potency: Plasmodium falciparum Dd2 proliferation inhibition; also: nearly all actives have a fitted effect of over 65% in size; also: potency is read from the fitted curve at half-maximal effect
How it was run: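 RBC culture, 0.3% parasitemia / 2.5% Hct final; cpd added by pin tool in DMSO; 72 h, 37 C, 5% CO2; lysis buffer + SYBR Green I, o/n RT dark; FI 485/535; norm. to artemisinin 0.29 uM and DMSO.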

[2] = qHTS for differential inhibitors of proliferation of Plasmodium falciparum line W2 (AID 1883); conditions: Potency: Plasmodium falciparum W2 proliferation inhibition;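 also: parasites grown with compound for 72 h before lysis and staining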; also: potency is read from the fitted curve at half-maximal effect
[3] = qHTS for differential inhibitors of proliferation of Plasmodium falciparum line HB3 (AID 1886); conditions: Potency: Plasmodium falciparum HB3 proliferation inhibition;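 also: parasites grown with compound for 72 h before SYBR Green readout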; also: potency is read from the fitted curve at half-maximal effect
[4] = target: Ferritin light chain (Equus caballus) (UniProt P02791); assay: qHTS Validation Assay for Identification of Novel General Anesthetics (AID 2323); also: series mostly up to about 77 µM
How it was run: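 Apoferritin from horse spleen (10 uM) was mixed with 1-aminoanthracene at 50% saturation in PBS, then compounds were added. After 10 min at room temperature, fluorescence was read (ex 380 nm, em 535 nm) and normalized to free-probe and complex controls.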

[5] = target: ATP-dependent DNA helicase Q1 (Homo sapiens) (UniProt P46063); assay: qHTS Validation Assay for Inhibitors of RecQ-Like Dna Helicase 1 (RECQ1) (AID 2353)
How it was run: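 RECQ1T1 50 nM; forked duplex (20 bp + 30-nt ss tails) 200 nM, ATP 2 mM final; pH 8.0, 2 mM MgCl2, 2.5 ug/ml poly(dI-dC); 15 min compound preincubation; discontinuous kinetic read over 2 h at RT.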

[6] = Cytometric Cell-Based qHTS for Inhibitors of the mTORC1 Signaling Pathway in MEF (Tsc2-/-, p53-/-) Cells (AID 2660);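 also: Tsc2 and p53 null MEFs carrying empty vector with compound for 24 h; percent of cells above a phospho-rpS6 to PI ratio cutoff in each well; series mostly up to about 38 µM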
How it was run: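 Percent of cells positive for normalized phospho-S6 staining is reported, with the cutoff set from rapamycin (7.5 nM) versus DMSO wells. Tsc2-/-, p53-/- MEFs received compound for 24 hrs.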

[7] = High Content Imaging Cell-Based qHTS for Inhibitors of the mTORC1 Signaling Pathway in MEF (Tsc2-/-, p53-/-) Cells (AID 2666);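 also: percent of cells scored positive for phospho-rpS6 Ser235/236 immunostaining by imaging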
How it was run: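 Tsc2-/-, p53-/- MEFs (empty-vector stable) grown in DMEM + 10% FBS were exposed to compounds for 24 hrs at 37 degree Celsius, fixed, and stained with Alexa-488 anti-phospho-rpS6 Ser235/236 plus Hoechst. Imaging gave the percentage of positive cells per well.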

[8] = High Content Imaging Cell-Based qHTS for Inhibitors of the mTORC1 Signaling Pathway in MEF Cells (AID 2667);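 also: Tsc2-/- p53-/- MEFs stably re-expressing wild-type Tsc2 exposed 24 h; series mostly up to about 38 µM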
How it was run: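 Tsc2-/-, p53-/- MEFs stably re-expressing WT Tsc2, grown in DMEM + 10% FBS, were treated with compounds for 24 hrs at 37 degree Celsius, fixed, and stained with Alexa-488 phospho-rpS6 Ser235/236 antibody plus Hoechst; results given as % positive cells.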

[9] = Cytometry Cell-Based qHTS for Inhibitors of the mTORC1 Signaling Pathway in MEF cells (AID 2668);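 also: Tsc2-/- p53-/- mouse embryonic fibroblasts stably re-expressing wild-type Tsc2; percent cells positive for phospho-rpS6 Ser235/236 relative to propidium iodide stain; series mostly up to about 38 µM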
How it was run: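 Pathway inhibition in WT Tsc2-rescued Tsc2-/-, p53-/- MEFs is measured as the Alexa-488 phospho-rpS6 to propidium iodide intensity ratio after 24 hrs of compound at 37 degree Celsius. PI-stained cell number gives viability.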

[10] = Validation screen for inhibitors of Lassa infection (AID 463096; calls by dose curve; also: potency is read from the fitted curve at half-maximal effect)
[11] = Validation screen for small molecules that induce DNA re-replication in MCF 10A normal breast cells (AID 463097); also: nearly all actives have a fitted effect of over 60% in size; also: potency is read from the fitted curve at half-maximal effect
How it was run: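 DNA re-replication was detected as a rise in nuclei with elevated Hoechst fluorescence after a 48 hr compound exposure of MCF 10A cells at 37 C.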

[12] = target: Ubiquitin carboxyl-terminal hydrolase 2 (Homo sapiens) (UniProt O75604); assay: qHTS Validation Assay for Inhibitors of Ubiquitin-specific Protease USP2a Using CHOP2 as the Reporter (AID 463106); also: potency is read from the fitted curve at half-maximal effect
How it was run: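 Readout was coupled fluorescence (Ex 485/Em 531 nm), read 60 min after adding 25 nM final Ub-CHOP2 and 25 nM reporter substrate. Beforehand, 10 nM final USP2 core had 30 min at RT with compound in pH 8.0 buffer. Curves were fitted after normalization to NEM and flagged for artifacts using time-zero reads.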

[13] = target: DNA polymerase III PolC-type (Bacillus subtilis (strain 168)) (UniProt P13267); assay: qHTS Validation Assay for the Inhibitors of DNA Replication in Gram-Positive Bacteria (AID 485295); also: potency is read from the fitted curve at half-maximal effect
How it was run: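 Primed replication of single-stranded M13Gori by a four-protein B. subtilis holoenzyme is measured at room temperature. Double-stranded product is quantified by PicoGreen fluorescence after an EDTA stop; inhibition is scaled between DMSO and EDTA controls.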

[14] = target: Tumor susceptibility gene 101 protein (Homo sapiens) (UniProt Q99816); assay: qHTS Validation Assay for Iinhibitors of HIV-1 Budding by Blocking the Interaction of PTAP/TSG101 (AID 485342; calls by dose curve)
How it was run: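 Fluorescence anisotropy measured PTAP-Tsg101 interaction. Final concentrations were 10 uM protein domain and 50 nM labeled peptide, equilibrated 20 min at room temperature.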

[15] = qHTS Validation Assay to Find Inhibitors of Chronic Active B-Cell Receptor Signaling (AID 485345; active = well fitted curve in the direction sought with a large enough effect in the main read-out, with a control signal flat, not every such curve was filed as active)
How it was run: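 Read-out: ratio of filter-corrected green (IkappaBalpha fusion) to red (native) luciferase signal in doxycycline-induced TMD8 cells after 4 h at 37C. Titration spanned 46 uM–3 nM; Data were normalised to basal cells and 10 uM MG-132 wells.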

[16] = target: Beta-2 adrenergic receptor (Homo sapiens) (UniProt P07550); assay: qHTS validation assay of beta-arrestin-biased ligands of beta2-adrenergic receptor (AID 485366)
How it was run: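 Screening used a titration range of up to 46 microM in a beta-arrestin recruitment Tango luciferase assay. Cells in 1% FBS medium were treated 18 hr at 37 degrees C, and luminescence was normalized to %Activity.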

[17] = Quantitative high throughput screen for delayed death inhibitors of the malarial parasite plastid, 96 hour incubation (AID 488745); also: nearly all actives have a fitted effect of over 70% in size; also: potency is read from the fitted curve at half-maximal effect
How it was run: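 Luciferase-expressing P. falciparum, infected RBCs 2% Hct/0.1% parasitemia (final); 96 h cpd exposure, 37 C, 5% CO2; RPMI 1640 + 0.5% Albumax, bicarbonate, gentamycin. Readout: luminescence loss = growth inhibition.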

[18] = target: RecQ-like DNA helicase BLM (Homo sapiens) (UniProt P54132); assay: qHTS Validation Assay for Inhibitors of Bloom's syndrome helicase (BLM) (AID 2364); also: potency is read from the fitted curve at half-maximal effect
How it was run: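 Forked 20-bp duplex substrate (200 nM, TAMRA/BHQ-2) plus 2 mM ATP added after 15 min compound preincubation with 50 nM enzyme, pH 8.0, poly(dI-dC) 2.5 ug/ml. Strand separation followed by fluorescence (525/598 nm) over 2 h, normalized to enzyme-free and DMSO controls.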

[19] = qHTS Assay for Modulators of Human Peripheral Myelin Protein 22 (PMP22) Expression/Activity (AID 1967; active = well fitted curve in the direction sought with a large enough effect in the signal ratio; the % refers to the signal ratio)
How it was run: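 Quantitative HTS in a mouse Schwann cell line expressing dual click beetle luciferases: Pmp22 promoter (green) and control EF-alpha promoter (red). After 24h treatment, corrected green/red signal ratio gave %Activity relative to untreated cells.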

[20] = qHTS Assay for Identification of Small Molecule Inducers of Hypoxia Response (AID 2120; active = well fitted curve in the direction sought with a large enough effect in the signal ratio, with a control signal flat, not every such curve was filed as active; the % refers to the signal ratio)
How it was run: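 Read-out: CCF4 FRET emission ratio 460nm/530nm (excitation 405nm), converted to %Activity, with AC50 fitted across a compound titration. ME-180 cells carried an HRE-driven beta-lactamase reporter; compound exposure 17 h, 37 degrees C.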

Measured: Potency

Sequence of Beta-2 adrenergic receptor (Homo sapiens) (P07550 whole entry, looked up): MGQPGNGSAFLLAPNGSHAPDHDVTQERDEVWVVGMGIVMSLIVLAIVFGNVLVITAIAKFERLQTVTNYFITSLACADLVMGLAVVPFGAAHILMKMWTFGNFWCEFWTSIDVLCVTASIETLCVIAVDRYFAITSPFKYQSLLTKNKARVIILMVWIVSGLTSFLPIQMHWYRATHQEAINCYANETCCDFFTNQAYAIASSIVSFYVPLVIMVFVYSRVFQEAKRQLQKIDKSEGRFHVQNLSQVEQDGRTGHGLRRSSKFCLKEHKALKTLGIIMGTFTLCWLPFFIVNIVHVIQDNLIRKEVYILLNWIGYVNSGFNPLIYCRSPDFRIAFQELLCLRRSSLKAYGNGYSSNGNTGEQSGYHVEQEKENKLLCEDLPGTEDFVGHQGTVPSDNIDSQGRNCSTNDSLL
Sequence of Ferritin light chain (Equus caballus) (P02791 2-175 limits assumed): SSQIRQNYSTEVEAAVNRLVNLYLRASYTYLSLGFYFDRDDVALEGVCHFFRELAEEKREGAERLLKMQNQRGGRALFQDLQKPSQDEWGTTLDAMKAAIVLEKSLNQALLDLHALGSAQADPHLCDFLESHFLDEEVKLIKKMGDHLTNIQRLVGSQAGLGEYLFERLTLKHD
Sequence of Ubiquitin carboxyl-terminal hydrolase 2 (Homo sapiens) (O75604 whole entry, looked up): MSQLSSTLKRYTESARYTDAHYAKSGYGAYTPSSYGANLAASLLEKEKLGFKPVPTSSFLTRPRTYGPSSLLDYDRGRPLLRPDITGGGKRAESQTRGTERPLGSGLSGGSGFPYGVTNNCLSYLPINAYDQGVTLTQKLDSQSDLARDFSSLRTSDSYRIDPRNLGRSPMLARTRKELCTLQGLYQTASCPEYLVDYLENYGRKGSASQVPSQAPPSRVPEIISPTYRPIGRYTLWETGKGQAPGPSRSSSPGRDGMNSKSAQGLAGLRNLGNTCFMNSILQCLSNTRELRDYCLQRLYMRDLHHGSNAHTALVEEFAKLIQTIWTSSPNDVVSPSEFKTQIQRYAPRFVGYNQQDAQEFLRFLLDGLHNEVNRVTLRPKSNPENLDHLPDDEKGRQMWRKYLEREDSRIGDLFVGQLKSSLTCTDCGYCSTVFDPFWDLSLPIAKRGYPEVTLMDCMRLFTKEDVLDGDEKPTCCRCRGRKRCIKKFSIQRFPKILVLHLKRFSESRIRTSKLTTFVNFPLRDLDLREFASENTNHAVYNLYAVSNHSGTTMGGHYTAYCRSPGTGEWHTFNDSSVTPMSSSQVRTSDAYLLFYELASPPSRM
Sequence of ATP-dependent DNA helicase Q1 (Homo sapiens) (P46063 whole entry, looked up): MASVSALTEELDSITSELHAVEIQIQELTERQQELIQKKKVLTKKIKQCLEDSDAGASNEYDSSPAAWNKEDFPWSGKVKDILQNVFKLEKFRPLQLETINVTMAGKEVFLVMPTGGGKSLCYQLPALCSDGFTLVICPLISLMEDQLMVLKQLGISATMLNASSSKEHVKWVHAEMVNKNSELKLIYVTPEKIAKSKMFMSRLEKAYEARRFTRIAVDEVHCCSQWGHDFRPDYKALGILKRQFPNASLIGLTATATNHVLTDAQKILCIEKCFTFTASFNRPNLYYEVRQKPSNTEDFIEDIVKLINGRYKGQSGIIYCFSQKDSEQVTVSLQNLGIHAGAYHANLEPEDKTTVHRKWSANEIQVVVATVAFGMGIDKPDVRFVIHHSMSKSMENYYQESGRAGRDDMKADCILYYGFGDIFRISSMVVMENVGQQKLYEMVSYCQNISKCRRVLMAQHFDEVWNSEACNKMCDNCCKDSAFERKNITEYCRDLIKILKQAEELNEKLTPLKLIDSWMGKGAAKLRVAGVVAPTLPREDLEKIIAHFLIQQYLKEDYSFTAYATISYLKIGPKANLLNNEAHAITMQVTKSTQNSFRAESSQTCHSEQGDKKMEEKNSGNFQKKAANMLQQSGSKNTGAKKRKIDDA
Sequence of RecQ-like DNA helicase BLM (Homo sapiens) (P54132 whole entry, looked up): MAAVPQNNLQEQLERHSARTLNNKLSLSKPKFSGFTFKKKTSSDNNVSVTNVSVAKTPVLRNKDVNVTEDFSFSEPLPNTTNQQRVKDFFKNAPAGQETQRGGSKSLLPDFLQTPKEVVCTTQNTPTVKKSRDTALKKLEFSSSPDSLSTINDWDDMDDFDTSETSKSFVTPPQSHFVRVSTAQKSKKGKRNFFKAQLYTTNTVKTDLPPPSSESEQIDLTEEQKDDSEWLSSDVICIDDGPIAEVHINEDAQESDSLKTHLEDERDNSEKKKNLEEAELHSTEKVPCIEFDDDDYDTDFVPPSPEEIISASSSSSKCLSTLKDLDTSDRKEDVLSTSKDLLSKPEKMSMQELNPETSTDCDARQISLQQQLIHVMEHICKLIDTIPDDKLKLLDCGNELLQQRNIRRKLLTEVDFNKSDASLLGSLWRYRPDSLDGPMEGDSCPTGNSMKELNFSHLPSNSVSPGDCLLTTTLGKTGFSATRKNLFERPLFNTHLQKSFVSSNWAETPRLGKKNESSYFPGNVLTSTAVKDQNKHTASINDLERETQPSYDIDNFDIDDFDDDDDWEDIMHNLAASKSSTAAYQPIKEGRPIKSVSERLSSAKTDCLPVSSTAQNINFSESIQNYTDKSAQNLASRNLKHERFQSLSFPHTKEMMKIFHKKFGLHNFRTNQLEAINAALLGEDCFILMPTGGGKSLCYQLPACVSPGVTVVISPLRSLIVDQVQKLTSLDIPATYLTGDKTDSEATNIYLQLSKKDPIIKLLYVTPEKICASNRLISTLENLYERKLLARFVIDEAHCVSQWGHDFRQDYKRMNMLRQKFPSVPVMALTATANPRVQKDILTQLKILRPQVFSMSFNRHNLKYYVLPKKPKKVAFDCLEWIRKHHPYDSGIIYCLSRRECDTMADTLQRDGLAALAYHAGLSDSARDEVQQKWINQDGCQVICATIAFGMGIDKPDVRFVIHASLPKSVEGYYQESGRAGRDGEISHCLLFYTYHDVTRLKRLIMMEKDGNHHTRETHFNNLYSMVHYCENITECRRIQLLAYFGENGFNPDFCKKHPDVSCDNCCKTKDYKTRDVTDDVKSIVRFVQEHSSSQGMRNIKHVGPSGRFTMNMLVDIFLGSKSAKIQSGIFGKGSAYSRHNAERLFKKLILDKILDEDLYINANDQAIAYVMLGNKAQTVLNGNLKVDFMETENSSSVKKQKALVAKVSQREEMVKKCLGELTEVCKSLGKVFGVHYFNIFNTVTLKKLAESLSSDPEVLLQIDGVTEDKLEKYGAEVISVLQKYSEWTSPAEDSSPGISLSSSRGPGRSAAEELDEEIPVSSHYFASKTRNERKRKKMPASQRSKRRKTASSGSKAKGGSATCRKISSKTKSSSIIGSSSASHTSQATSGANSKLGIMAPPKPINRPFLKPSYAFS
Sequence of Tumor susceptibility gene 101 protein (Homo sapiens) (Q99816 whole entry, looked up, the tested form may be a part): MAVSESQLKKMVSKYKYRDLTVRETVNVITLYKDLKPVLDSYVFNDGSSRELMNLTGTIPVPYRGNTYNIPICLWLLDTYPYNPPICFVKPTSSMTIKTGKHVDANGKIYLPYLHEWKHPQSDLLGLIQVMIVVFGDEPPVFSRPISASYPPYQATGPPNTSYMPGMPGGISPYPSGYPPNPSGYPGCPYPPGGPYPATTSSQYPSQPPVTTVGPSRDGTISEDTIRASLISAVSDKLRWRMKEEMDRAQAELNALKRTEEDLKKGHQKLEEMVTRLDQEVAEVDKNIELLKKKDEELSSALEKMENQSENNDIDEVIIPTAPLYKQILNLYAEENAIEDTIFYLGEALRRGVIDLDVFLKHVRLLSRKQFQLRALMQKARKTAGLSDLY

COc1cc(C(O)CN)ccc1O (stereo not drawn)
not listed: [18] | [19] | [20]
inactive: all other assays above

COc1ccc2c(c[n+](C)c3c4cc5c(cc4ccc23)OCO5)c1OC
active: [1] 11.2 µM | [2] 12.6 µM | [10] 10 µM | [13] 26.7 µM
inactive: [4] | [5] | [7] | [8] | [9] | [12] | [14] | [16] | [17]

NC1CC1c1ccccc1 (stereo not drawn)
active: [2] 10 µM | [3] 10 µM
not listed: [4] | [18] | [19] | [20]
inactive: all other assays above

C[C@]12N[C@H](Cc3ccccc31)c1ccccc12
active: [1] 7.08 µM | [2] 1.58 µM
not listed: [19] | [20]
inactive: all other assays above

NC(CCP(=O)(O)O)C(=O)O (stereo not drawn)
not listed: [20]
inactive: all other assays above

Oc1ccc2c3c1O[C@H]1c4[nH]c5c(c4C[C@@]4(O)[C@@H](C2)N(CC2CC2)CC[C@]314)C[C@@]1(O)[C@H]2Cc3ccc(O)c4c3[C@@]1(CCN2CC1CC1)[C@H]5O4
active: [2] 12.6 µM | [3] 12.6 µM | [17] 2.08 µM
not listed: [1] | [20]
inactive: all other assays above

Clc1cnc(Oc2ccc(Oc3ncc(Cl)cc3Cl)cc2)c(Cl)c1
not listed: [2] | [20]
inactive: all other assays above

C[C@@H](N)Cc1cnc[nH]1
not listed: [2] | [18] | [20]
inactive: all other assays above

c1ccc2sc(C3(N4CCCCC4)CCCCC3)cc2c1
active: [2] 7.94 µM | [3] 11.2 µM
not listed: [1] | [17] | [19] | [20]
inactive: all other assays above

CC(Cc1ccc(O)cc1)NCC(O)c1cc(O)cc(O)c1 (stereo not drawn)
not listed: [2] | [3] | [5] | [12] | [16] | [18] | [19] | [20]
inactive: all other assays above

CC[C@H](CO)Nc1nc(NCc2ccccc2)c2ncn(C(C)C)c2n1
active: [2] 5.62 µM | [3] 5.62 µM
inactive: [10]

CNCCc1ccc(O)c(O)c1
active: [2] 10 µM
not listed: [1] | [3] | [11] | [18] | [19] | [20]
inactive: all other assays above

Cc1cc(O)ccc1Cl
inactive: [20]

CC(C)(O)C(=O)Nc1ccc([N+](=O)[O-])c(C(F)(F)F)c1
inactive: [20]

Clc1ccc(C(c2ccc(Cl)cc2)n2cc[n+](CC(OCc3ccc(Cl)cc3Cl)c3ccc(Cl)cc3Cl)c2)cc1 (stereo not drawn)
active: [2] 3.98 µM | [3] 4.47 µM | [18] 28.2 µM | [10] 11.2 µM | [11] 11.2 µM | [12] 13.1 µM

CCCCc1ccc(C(=O)O)nc1
not listed: [2] | [3] | [18] | [19] | [20]
inactive: all other assays above

CCCN(CCC)C1CCc2ccc(O)cc2C1 (stereo not drawn)
active: [2] 7.94 µM | [3] 11.2 µM
not listed: [1] | [20]
inactive: all other assays above

Nc1ccc(Cl)cc1
inactive: [20]
